In the library only some 1.9% were active in any assay of this set; here they are far more common.
Abeta yeast res: qHTS for compounds that reverse cellular toxicity of Amyloid beta (A-beta) peptide in yeast: Primary Screen. yeast expressing A-beta42, growth rescue, OD600, 48 h; response scale: 0% DMSO, 100% iron-clioquinol control. Potency, µM (doses to about 46.1 µM), actives largely listed as activators. hit rate 0.063% among 410,000. AID 1347071, 2019; also: nearly all actives have a fitted effect of over 55% in size
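Yeast A-beta toxicity model in growth medium with pinned compounds, 48 h at 30 C; growth read as absorbance at 600 nm. Normalized to FeCl3/clioquinol equimolar mix (positive) and DMSO (negative).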
PTHR1 agonist: qHTS for PTHR1 Agonists: Primary Screen | Parathyroid hormone/parathyroid hormone-related peptide receptor (Homo sapiens), Q03431 | HEK293 GP2 PTHR1 cells, GloSensor cAMP luminescence, 1 h | Potency, µM (doses to about 115 µM), most hits filed as activators | hit rate 0.075% among 410,000 | AID 743266, 2014; also: nearly all actives have a fitted effect of over 55% in size
Target sequence (Q03431 whole entry, looked up): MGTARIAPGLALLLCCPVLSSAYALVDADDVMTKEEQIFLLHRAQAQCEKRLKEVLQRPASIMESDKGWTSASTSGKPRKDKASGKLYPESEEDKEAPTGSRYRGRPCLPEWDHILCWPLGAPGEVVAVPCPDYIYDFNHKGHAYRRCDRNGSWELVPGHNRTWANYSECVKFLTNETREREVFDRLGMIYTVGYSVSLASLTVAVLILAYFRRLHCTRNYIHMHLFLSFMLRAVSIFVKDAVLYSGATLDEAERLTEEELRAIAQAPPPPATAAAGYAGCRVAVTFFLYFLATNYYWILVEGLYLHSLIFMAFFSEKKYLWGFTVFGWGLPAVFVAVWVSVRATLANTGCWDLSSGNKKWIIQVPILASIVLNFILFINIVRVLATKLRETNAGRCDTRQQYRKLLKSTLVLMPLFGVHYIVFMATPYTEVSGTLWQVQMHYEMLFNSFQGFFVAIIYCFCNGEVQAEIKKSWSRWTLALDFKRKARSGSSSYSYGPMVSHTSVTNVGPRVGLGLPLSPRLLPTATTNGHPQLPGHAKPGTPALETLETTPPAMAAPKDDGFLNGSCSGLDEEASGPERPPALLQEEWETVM
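HEK-293-derived GP2 cells expressing PTHR1 and a GloSensor cAMP reporter, 3,000/well, plated overnight, given luciferin plus IBMX (each 0.5 mM as added) for 1 h at 37 °C, then compound for 1 h at 37 °C. Luminescence was read after 15 min at room temperature.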
aSyn yeast inh: qHTS of alpha-syn Inhibitors | Potency, µM (doses to about 46.1 µM), usual class: activators | Yeast expressing alpha-synuclein, growth rescue, BacTiter-Glo, 24 h | hit rate 0.14% among 370,000; also: nearly all actives have a fitted effect of over 65% in size
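Galactose-induced alpha-syn yeast (OD600=0.02, raffinose-pregrown) + pinned cpd, 24 hr, 30 deg C; growth by BacTiter-Glo luminescence. Growth restoration scores as activation.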
LDHA block: qHTS assay for inhibitors of human lactate dehydrogenase | activity change, % (values are at about 110 or 230 µM) | purified LDHA, NADH/diaphorase-resazurin fluorescence; hits give low values | hit rate 0.15% among 480,000; in the data active = activity change below about -30%; inconclusive = mostly about -25% to -30%
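Human LDH5 (2 nM) was incubated with 0.06 mM NADH and 0.2 mM pyruvate for 5 min at room temperature in Tris pH 7.4. Remaining NADH was coupled through diaphorase/resazurin, and resorufin fluorescence was read at 0 and 20 min.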
FUS suppressor: qHTS for Suppressors of FUS Proteinopathy: Primary screen using FUS-linked yeast assay; S. cerevisiae FUS-expressing, growth rescue, OD600, 24 h; Potency, µM (highest dose often 76.6 µM), actives largely listed as activators; hit rate 0.24% among 390,000; AID 1347120, 2019; also: nearly all actives have a fitted effect of over 55% in size
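Yeast expressing FUS under galactose induction, OD 0.005 in 2% galactose medium; compounds in a dilution series, 24 h at 30C. Growth rescue by absorbance at 600 nm; CP55940 positive control, DMSO negative.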
TDP43 rescue: qHTS of TDP-43 Inhibitors; TDP-43 expressing yeast growth rescue, BacTiter-Glo, 24 h; Potency, µM (highest dose often 46.1 µM), hits mostly activators; hit rate 1.8% among 410,000; AID 652104, 2013; also: nearly all actives have a fitted effect of over 50% in size
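Yeast cells expressing TDP-43 under galactose induction are exposed to compounds for 24 hr at 30 deg C. BacTiter-Glo luminescence measures growth, so protective compounds score as activators.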
Hits are given with their value; i = inactive; ? = inconclusive; nt = no result shown. Unless noted, calls follow the shape of the dose curve; as a rule, active = well fitted curve in the direction sought with a large enough effect; inconclusive = small, poorly fitted or top-dose-only effect, or another doubt; inactive = no such curve, though single readings can be large; an effect the other way counts as inactive or inconclusive.

SMILES	Abeta yeast res	PTHR1 agonist	aSyn yeast inh	LDHA block	FUS suppressor	TDP43 rescue
Cc1nc(N2CCCC2)ncc1C(=O)NCc1ccccc1Cl	i	i	nt	i	i	35.5µM
COc1ccc(NC(=O)Cn2c(SCc3cccc(C)c3)nc3ccncc32)c(OC)c1OC	nt	nt	nt	i	nt	nt
Clc1cccc(Cc2c(-c3ccccc3)nc3ccc(Cl)cn23)c1	i	i	i	i	i	31.6µM
Cc1cc(C)c(NC(=O)Cn2cc(S(=O)(=O)Cc3ccccc3F)c3ccccc32)c(C)c1	i	i	nt	-31	i	i
O=C1C(=Cc2ccco2)C(=O)c2ccccc21	i	i	i	i	nt	22.4µM
CCOC(=O)N1CCN(C(=O)c2ccc3nc(-c4ccccc4)c(-c4ccccc4)nc3c2)CC1	i	i	i	i	?	17.8µM
Cc1occc1C(=O)Nc1cccc(Cl)c1Cl	i	i	i	i	i	11µM
COc1cccc(NC(=O)CN2CCSc3ccccc32)c1	i	i	i	i	i	22.4µM
CCOC(=O)C1=C(C)N(CC(C)C)C(=O)/C1=C\c1ccc(OCC(=O)Nc2ccccc2)cc1	i	i	i	i	i	17.8µM
C[C@]12CC[C@@H]3c4ccc(O)cc4CC[C@H]3[C@@H]1CCC2=O	i	i	i	i	i	4.47µM
CC(=NCc1cccc(Cl)c1)c1nc(-c2ccco2)oc1O	i	i	i	i	i	11.2µM
N#Cc1ccc(OCc2noc(-c3ccc(Cl)cc3)n2)c(Cl)c1	nt	nt	nt	i	nt	nt
Cc1ccc(C(=O)O/N=C(\N)c2cccc([N+](=O)[O-])c2)cc1	i	i	i	i	i	10µM
O=C(CSc1nnc(Cc2ccccc2)o1)Nc1ccc(F)cc1	nt	nt	nt	i	nt	nt
COc1cc(OC)cc(C(=O)NC(=S)NNC(=O)Cc2cccs2)c1	i	i	?	i	i	12.6µM
COc1ccc(C)cc1NC(=O)CNC(=O)CNc1ccc(C)cc1Br	nt	nt	nt	i	nt	nt
O=C(CBr)c1ccc(Oc2ccc(C(=O)C[n+]3ccccc3Cl)cc2)cc1	nt	nt	i	-72	nt	nt
COCCCNC(=O)CN1CCN(CC=C(C)C)CC1	nt	nt	nt	i	nt	nt
CC(C)CNC(=O)C(C)Sc1nc(-c2ccco2)nc2ccccc12 (stereo not given)	nt	nt	nt	i	nt	nt
Cc1cc(C)cc(-n2nnc(C(=O)NCc3ccc4c(c3)OCO4)c2N)c1	i	?	i	i	i	?
COCCOc1nc2c(c(=O)n(C)c(=O)n2C)n1Cc1ccccc1	nt	nt	nt	i	nt	nt
O=C(c1cc(Cl)ccc1Cl)N1CCC(c2nc3ccccc3o2)CC1	nt	nt	nt	i	nt	nt
COc1ccc(CN(C)C(=O)CNC(=O)c2ccc3ccccc3c2)c(OC)c1	i	i	i	i	i	i
NS(=O)(=O)c1ccc(NC(=O)CCN(Cc2cccs2)C2CC2)cc1	nt	nt	nt	i	nt	nt
CSc1ccc(C(C)=O)cc1	nt	nt	nt	i	nt	nt
SMILES	Abeta yeast res	PTHR1 agonist	aSyn yeast inh	LDHA block	FUS suppressor	TDP43 rescue
COC(=O)C1=C(C)NC(=O)CC1C(=O)Nc1ccc(Cl)cc1 (stereo not given)	nt	nt	nt	-65.0	nt	nt
CC(C)(N[C@@H](Cc1c[nH]c2ccccc12)C(=O)NCC(c1ccccc1)c1ccccc1)C(=O)NC1CCCCC1	nt	nt	nt	nt	14.1µM	nt
CCCSc1nc2c(c(=O)n(C)c(=O)n2C)n1Cc1cccc2ccccc12	nt	nt	nt	i	nt	nt
O=C(N/N=C/c1cc2c3c(c1O)CCCN3CCC2)c1ccccc1O	i	i	22.4µM	i	i	i
CC(C)c1ccc(Nc2nc(NCc3ccco3)nc(N3CCOCC3)n2)cc1	i	i	i	i	i	15.8µM
CN(Cc1ccc(F)cc1)C(=O)Cn1nc(C(N)=O)c2ccccc2c1=O	nt	nt	nt	i	nt	nt
Cc1ccccc1CN1CCCN(c2cccc(C(=O)NCc3ccc4c(c3)OCO4)c2)C1=O	nt	nt	nt	i	nt	nt
O=C(NCc1ccc2c(c1)OCO2)C12CN(Cc3ccccc3)CC1C(c1cccc([N+](=O)[O-])c1)=NO2 (stereo not given)	i	i	i	i	28.2µM	i
COc1ccc(OC)c(CNCc2cccn2-c2nnc(N3CCN(C)CC3)s2)c1	nt	nt	nt	i	nt	nt
CC(C)(C)c1ccc(CCC2OCC(CN3CCCCC3)O2)cc1 (stereo not given)	nt	nt	nt	i	nt	nt
Cc1ccc(OCc2nc(-c3ccccc3OCC(=O)N3CCCCCC3)no2)cc1	nt	nt	nt	i	nt	nt
COc1cccc(-c2cc(C(F)(F)F)nc(-n3cc(Cl)cn3)n2)c1	i	i	i	i	i	i
O=C(c1cccs1)N1C[C@@H](n2cc(C3CC3)nn2)[C@H](O)C[C@@H]1c1ccccc1	i	i	i	-37.0	i	i
COc1ccccc1C(=O)O/N=C(/c1ccncc1)c1ccc([N+](=O)[O-])cc1	i	i	i	i	nt	28µM
CCN(CC)C(=O)[C@H]1C[C@H](CC(=O)NCc2ccco2)C(=O)N2CCc3c([nH]c4ccc(Cl)cc34)[C@]12C	i	i	i	i	i	i
Cc1ccc2ccc(C(Nc3ccccc3)c3ccc(C(C)C)cc3)c(O)c2n1 (stereo not given)	?	i	11.2µM	i	i	?
COc1ccc2c(c1)NC(=O)CC(c1ccccc1)=N2	i	i	i	i	i	14.1µM
CC1CCN(C(=S)SCc2nc(N)nc(Nc3ccccc3)n2)CC1	22.4µM	i	i	i	?	?
O=C(OCC(=O)N1CCc2ccccc21)c1c2c(nc3ccccc13)CCCCC2	i	i	i	i	nt	22µM
COc1cccc(CNC(=O)c2cc(C3CC3)nc3onc(C)c23)c1	nt	nt	nt	i	nt	nt
Cc1cccc(Nc2ccc3ccccc3c2)c1	nt	nt	nt	i	nt	nt
CCOc1ccc(C(=O)CCC(=O)NCC(=O)Nc2ccc(F)c(F)c2F)cc1	i	i	28.2µM	i	i	i
CCN(CC1CCCO1)S(=O)(=O)c1cccc(C#N)c1 (stereo not given)	nt	nt	nt	i	nt	nt
CCOC(=O)c1cc2cc(NC(=O)c3ccc4c(c3)NC(=O)CS4)ccc2s1	nt	nt	nt	i	nt	nt
O=C(NCCC12CC3CC(CC(C3)C1)C2)c1ccccc1Cl	nt	nt	nt	i	nt	nt
O=C(CSc1nccn1-c1ccc(Cl)cc1)Nc1cccc2ccccc12	i	i	nt	i	i	11µM
CCS(=O)(=O)c1ncc(Cl)c(C(=O)Nc2ccccc2OC)n1	i	i	i	i	i	nt
O=C(CSc1nccn1-c1ccc(F)cc1)Nc1ccc(OC(F)(F)F)cc1	?	i	nt	i	i	16µM
COc1ccccc1Cc1c(-c2cccc(Br)c2)nc2c(C)cc(Br)cn12	i	i	i	i	i	?

Compound activity (PubChem)
